From PubChem BioAssay AID651774 (Broad Institute, 2012)
Measured potencies and affinities stand elsewhere. Calls of active or inactive are those of the source. The rule behind the calls is not given here.

experiment: HeLa cell viability loss – 24 h, dry powder, cytotoxicity control, dose response (AID 651774); conditions: CellTiter-Glo ATP luminescence; series mostly up to 35 µM; activity change, negative = cytotoxicity: at the top concentration

| Compound | activity change, negative = cytotoxicity |
| --- | --- |
| Cc1ccc2cc3c(NC(=O)c4ccco4)nn(C)c3nc2c1 | -17% (inactive) |
| CS(=O)(=O)c1cccc(CC(=O)NC2CCCC2)c1 | -3.23% (inactive) |
| N#Cc1cccc(CC(=O)NC2CCCC2)c1 | -5.54% (inactive) |
| O=C(Cc1ccc(-c2ccccn2)cc1)NC1CCCC1 | -8.44% (inactive) |
| O=C(Cc1ccc(-c2ccccc2)cc1)N1CCCC1 | 10.1% (inactive) |
